40 sequences from the supplement of paper PMC6555819 can be followed below.

The test has as its system VDR:RXRa (NR concentration 270 nM, RXRa partner concentration 90 nM). Kind of test: PBM binding z-score (relative to random genomic background probes); higher = stronger binding; sequences stand for … in GC…GCGATTGACAGCGTAGAATGAAGG
The procedure:
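Protein-binding microarray (Agilent 4x180K custom design, double-stranded 60-nt probes: 5' GC cap, 34-nt variable region, 24-nt constant primer region; full probe sequence given). Purified or IVT nuclear receptor:RXRα heterodimers (3:1 NR:RXRα, mostly 270:90 nM) or homodimers were incubated for 1 h in PBS with 2% milk and no ligand, then detected with Alexa488 antibodies. Fluorescence from o1-orientation probes (~5 replicates averaged) was converted to z-scores against 500 random hg19 background probes. Variable regions are seed direct-repeat (DR0–DR5) sites, all their single-nucleotide variants and half-site ablations.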
CCTACTGGGCCACGAAAGGTAATTGATTCAGTGA yielded a PBM binding z-score of -0.34.

As for TCGAGTAGGTTACGGCGGCATTCAGGGATGAAGA, the PBM binding z-score was -0.251. As for ATCGAAAGGTCGAGGAGGTGAGTATACACCGTTT, the figure is 4.25; as for CGAGCTAGGTCACCAGGACAGTGAAGAGGTTGGA, 1.63; as for CGAACTAGGTAAAAGGACAGTGAAAGGCGACGTA, -0.189.

The sequence TAGCCTAGGTCATTGGGCCAGTATAGTACGCATC showed a PBM binding z-score of 2.11.

Take CGAACTAGGTCACCAGGACAGTGCAGAGGTTGGA: the PBM binding z-score is 2.28. Then TCGAGTAGGGTACGGGGGCATTCAGGGATGAAGA, with 3.64; and CGAACTAGGACATCCAGGACAGTGAATACATTGA, with -0.0982. Then CGAACTAGGTCACCAGGACAGTGATGAGGTTGGA, with 2.17; and CCTTACGGGCCACGAGGTTATAGCACGACGAGCG, with 0.504. As for CGAACTAGGTCAAAGGACACTGAAAGGCGACGTA, the figure is 1.74; as for ATCGAAAGGTCGAAAGTGAGTATACCCACCCGAA, 2.18. GCTTACGGGTCAAAGGTTATAGTATGAATAGAAT came in with a PBM binding z-score of 5.76. As for CCGAGTAGGTTAGGAGGGGGCATTCAGTGCGAAT, the figure is 4.91; as for ACTAGTTGGTCAGCTGGGGTCACACACAATTCGG, 4.93; as for GCTGCTAGGTCAGGTTGGTCAACTAACGGGTACG, 0.9. As for CCGAGTCGGTTACGAGGGGGCATTCAGTGCGAAT, the figure is 3.65; as for CGAACTAGGTCAAAGGACAGTGCAAGGCGACGTA, 1.68. On to CGTCCAAGGTCATAAGAGGTCAGTGAAGACAGAT, for which the PBM binding z-score worked out at 6.96. In the case of CCGAGTAGGTTACGAGGGGGCGTTCAGTGCGAAT, the PBM binding z-score came out at 4.72. Then TAGCCTAGGTCATTCAGGGGTCAGTATAGAAAGC, with 6.03; and CTATGTAGGTTAAGGGGGTCATCCAGTTTGAAAG, with 7.32; and CCGAGTAGGTTACGAGGGGGCATTCACTGCGAAT, with 4.98. The sequence CCTACTGGGCCAATAAGGTCATTGATGCCGATAA showed a PBM binding z-score of 5.29. Then TCGAGTAGGTTGCGGGGGCATTCAGGGATGAAGA, with 3.33. Then ATATGGAGGTTAGCTGGGGTCATTCAGACTAGGC, with 6.86. As for CCGAGTAGGTGACGAGGGGGCATTCAGTGCGAAT, the figure is 4.37. Turning to TCGAGTAGGTTACGGGCGCATTCAGGGATGAAGA, the PBM binding z-score is -0.354. Then ATATGTAGGTTAAGGGTCATGCAGGTTGGTTCGC, with 5.46; and CTATGTAGGTTAAGGGGGTCATGCAGTTTGAAAG, with 7.13. As for CCGAGTAGGTTACGAGCGGGCATTCAGTGCGAAT, the figure is 0.355.

As to ATATGGAGGTTAAGGGTCATTCAGGTTGGTTCGC, the PBM binding z-score came to 6.32. As for CGGCCAAGGTCAAAGGTCAGTGAAGAGATGACGG, the figure is 6.67; as for CTATGTCGGTTAAGGGGGTCATTCAGTTTGAAAG, 6.77; as for CGTACTAGGTCACCAGGACAGTGAAGAGGTTGGA, 1.93. CAAACTAGGTCAAAGGTCAAAGTAGAGCCAACCA registered a PBM binding z-score of 6.71. As for ATCGAAAGGTCGTGACGTGAGTATACAGAAAGGC, the figure is 3.03; as for TCATATAGGTGAAAGGTGAAAGTCGGTGTGGTAA, 2.12; as for CCTACTGGGCCATTAAGAGGTCATTGATCATATG, 3.95.
